Bioassay records as filed in PubChem BioAssay.
aSyn 5UTR act = Activators working through SNCA 5'UTR binding (MLPCN); activity score, % (tested at 7.5 µM), hits read low; alpha-synuclein 5'UTR reporter, activators screen; 300,000 compounds, 7.1% hits; in the data active means activity score below about -60%
* marks the source's active call; other numbers are inactive results. A selection follows.

SMILES | aSyn 5UTR act
COc1ccc(C2CC(c3cccs3)=NN2S(C)(=O)=O)cc1 (configuration not stated) | -85*
O=C(O)c1ccc(-c2noc(-c3ccccc3C(F)(F)F)n2)cc1 | -109*
Cc1cccnc1NC(=S)Nc1ccc(F)cc1F | -74*
Cc1ccccc1C(=O)N/N=C/c1cccc2ccccc12 | -72*
CCC(C)(C)C(=O)Nc1nnc(CCc2ccccc2)s1 | -141*
O=C(N/N=C/c1ccccc1[N+](=O)[O-])c1ccc2nc[nH]c2c1 | -113*
CC1=C[C@@H](C)[C@@H](c2ccc(C(F)(F)F)cc2)OC1=O | -63*
Cc1ccc2nc(-c3ccc(NS(=O)(=O)c4ccccc4)cc3)sc2c1 | -85*
Cc1ccc(C(=O)COC(=O)c2ccc(O)cc2)cc1 | -182*
COc1cc(C)ccc1OCc1cc(C(=O)NCCN2CCOCC2)no1 | -124*
O=C(NCc1ccco1)c1cc2cc3ccc(Cl)cc3nc2o1 | -62*
COc1ccc2sc3ccccc3c(=O)c2c1OC | -145*
COc1ccc(CNc2nc3ccccc3s2)cc1OC | -141*
CC(=O)c1cc2c(=O)c3cc(C)ccc3oc2nc1C | -184*
O=C(Nc1ccc(F)cc1)N1CCc2ccccc2C1 | -203*
Cn1nnc2cc(C(=O)Nc3ccc(Cl)cc3)ccc21 | -117*
Cc1ccc(S(=O)(=O)N(C(=O)c2ccncc2)c2ccc(OC(=O)c3ccncc3)c3ccccc23)cc1 | -65*
Nc1cc(N)nc(SCCOc2ccccc2)n1 | -69*
CC(=O)Oc1ccc([C@@H]2COc3c(ccc4c3C=CC(C)(C)O4)C2)c(OC(C)=O)c1 | -152*
Nc1ccccc1SCc1csc(-c2ccc(Cl)cc2)n1 | -72*
O=C(/C=C/c1ccc(O)cc1)c1ccc(O)cc1O | -244*
O=C(/C=C/c1ccccc1)NCc1ccco1 | -72*
Cn1c(SCc2ccccc2F)nnc1-c1ccccn1 | -123*
COc1ccc2c(c1)CCc1c(C(=O)NCc3ccco3)noc1-2 | -120*
c1ccc(-c2ccc(CN3CCSCC3)cc2)cc1 | -88*
SMILES | aSyn 5UTR act
Cc1ccc(OCC(=O)Nc2ccccc2C(N)=O)cc1 | -98*
O=C(c1ccccc1)c1ccc(N2CCCC2)cc1 | -109*
Brc1ccc(Cn2c(-c3cncs3)nc3ccccc32)cc1 | -112*
COc1cccc(/C=N/NC(=O)c2cc(-c3cccn3C)n[nH]2)c1O | 95
CCN(Cc1ccccc1)S(=O)(=O)c1ccc(C(=O)Nc2nnc(-c3ccccc3OC)o2)cc1 | 67
Cc1cc(N/N=C2/CCCc3ccccc32)nc2ccccc12 | -172*
COc1ccc(OC(=O)Nc2ccccc2)cc1 | -92*
O=C(c1cc(COc2c(F)cccc2F)on1)N1CCC(c2ccccc2F)C1 (configuration not stated) | -125*
O=C(Nc1ccc(Br)c(Cl)c1)c1ccco1 | -162*
Cc1ccc(C(=O)OCC(=O)c2c[nH]c3ccccc23)cc1 | -147*
COCc1cc(=O)n2[nH]c(-c3cccc(Br)c3)cc2n1 | -75*
CN(C)c1ccc(/C=C/c2nnnn2-c2ccccc2)cc1 | -157*
CCOC(=O)c1sc(NC(=O)c2ccc(OC)cc2)nc1C | -109*
c1ccc(CCSc2nccn2-c2ccccc2)cc1 | -121*
COc1ccc(NC(=O)CSc2nccn2Cc2ccco2)cc1 | -96*
CC1CCCCN1C(=O)CSc1ccc(-c2ccc(F)cc2)nn1 (configuration not stated) | -76*
COc1ccc(OCCOC(=O)c2cccs2)cc1 | -66*
CCc1ccc(-c2nnn(CCC(=O)OC)n2)cc1 | 77
CCOc1ccc(OCc2ccc(C(=O)OCc3ccccn3)o2)cc1 | -64*
Cc1cc(NCc2ccccn2)n2ncc(-c3ccc(Cl)cc3)c2n1 | -97*
CCN(CC)c1ccc(CNc2ccc(Br)cn2)cc1 | -103*
O=C(O)c1ccc(-c2ccc(-c3ccccc3)cc2)s1 | 64
CN1CCN(C2Cc3ccc(F)cc3Sc3cc(F)c(Cl)cc32)CC1 (configuration not stated) | 102
O=[N+]([O-])c1ccc(-[n+]2ccc3ccccc3c2)c([N+](=O)[O-])c1 | -105*
O=C(Nc1cccnc1)c1ccc(-c2ccc(Cl)cc2)o1 | -190*
SMILES | aSyn 5UTR act
Oc1cccc(N2Cc3ccccc3C2)c1 | -82*
O=C(Nc1ccc(F)cc1)NC1CCCCCCC1 | -96*
COC(=O)[C@@H]1CCCN1C(=O)CCc1nnc(CCC2CCCCC2)o1 | -116*
Cc1ccc(Nc2nc3nonc3[nH]c2=O)cc1Cl | -72*
COc1cccc(-c2nc3sc4c(c3c(=O)[nH]2)CCCCC4)c1 | -267*
CCC(C)NC(=O)CSc1nc2ccsc2c(=O)n1NC(=O)c1ccccc1 (configuration not stated) | -67*
CCOc1ccc(-c2csc(NC(=O)c3ccco3)n2)cc1 | -126*
O=S(=O)(Nc1ccc(F)cc1Cl)c1ccc(-c2cnc(C3CC3)o2)cc1 | 68
O=C(CCC(=O)c1cccs1)c1cccs1 | -69*
O=C(CSC(=S)N1CCSCC1)c1ccccc1 | -94*
CC(C)Cc1cc(C(=O)Nc2ccc3c(c2)OCO3)no1 | -184*
CCOC(=O)C1CCCN(C(=O)c2cc(COc3ccc(C)nc3)on2)C1 (configuration not stated) | -86*
O=C(Nc1ccc2c(c1)CCC2)c1c(F)cccc1Cl | -159*
O=C(Nc1ccc(N=Nc2ccccc2)cc1)c1ccccc1Cl | -170*
O=C(NCCN1CCOCC1)c1cc(-c2ccccc2)on1 | -130*
O=C(Nc1ccccc1F)c1ccc2ncsc2c1 | -175*
COc1ccc(CSc2nc3ccccc3[nH]2)cc1 | -189*
O=C(NNC(=O)c1ccccc1O)c1ccc(Cl)cc1 | -81*
CC1CCCCN1C(=O)CSc1nnc(-c2ccc(Cl)s2)o1 (configuration not stated) | -69*
COc1ccc(/C=C/c2cc(C(=O)O)c3ccccc3n2)cc1 | 81
O=C(CCl)Nc1ccc(N2CCCCCC2)cc1 | -72*
O=C(/C=C/c1ccc(F)cc1)NC(=S)N1CCN(c2ccccn2)CC1 | -85*
Nc1ccc(/C=C/C(=O)c2cccs2)cc1 | -135*
COc1ccc(NCc2nc3ccccc3n2C)cc1 | -129*
CC(/C=C/c1ccco1)=N\NC(=O)CNc1ccc2ccccc2c1 | -70*
SMILES | aSyn 5UTR act
O=C(CNC(=O)c1ccccc1Cl)c1ccccc1 | -113*
Cc1ccc(NCCC(=O)c2cccc([N+](=O)[O-])c2)cc1 | -151*
Cc1ccc(-c2noc(/C=C/c3ccccc3)n2)cc1 | -202*
Cc1[nH]c2ccccc2c1-c1nc2ccccc2[nH]1 | -78*
O=C(CSc1ncccn1)c1ccccc1Br | -64*
CN(C)/C=N/c1ncc(C(=O)c2ccc3ccccc3c2)s1 | -81*
Cc1cc(C(=O)CSc2nc3ccccc3n2CCC#N)c(C)n1Cc1cccs1 | -124*
COc1ccc(-c2nnn(Cc3ccccc3F)n2)cc1 | -207*
O=C1NC(c2ccccc2)=N/C1=C/c1ccco1 | -270*
O=C(c1cc2ccccc2oc1=O)N1CCN(c2ncccn2)CC1 | -92*
O=C(O)c1ccc(/C=N/Nc2ccc(C(F)(F)F)cn2)cc1 | -172*
Cc1ccc(NC(=O)N/C=C/c2ccc(Cl)cc2)cc1 | -94*
CCC(C)(C)n1nnnc1C(c1ccc2ncccc2c1)N1CCN(c2nc3ccccc3s2)CC1 (configuration not stated) | 54
COc1ccc(-c2cc(C(F)F)n3ncc(C(=O)N4CCc5ccccc54)c3n2)cc1 | 60
COc1ccc(OC)c(C(=O)NC2CC(C)(C)Cc3c2cnn3-c2ccccc2)c1 (configuration not stated) | 67
